From PubChem BioAssay
HPGD block: inhibitors of human 15-hydroxyprostaglandin dehydrogenase (HPGD) | P15428 | purified HPGD, NADH fluorescence kinetic, PGE2 substrate | Potency, µM, for the others: top-dose activity change, negative = inhibition, actives largely listed as inhibitors | 150,000 compounds, 4.3% hits; active = well fitted inhibition curve with a large enough effect, not every such curve was filed as active; inconclusive = small, poorly fitted or top-dose-only effect, or another doubt; inactive = no such curve, though single readings can be large or run the other way
Target sequence (P15428 whole entry, looked up): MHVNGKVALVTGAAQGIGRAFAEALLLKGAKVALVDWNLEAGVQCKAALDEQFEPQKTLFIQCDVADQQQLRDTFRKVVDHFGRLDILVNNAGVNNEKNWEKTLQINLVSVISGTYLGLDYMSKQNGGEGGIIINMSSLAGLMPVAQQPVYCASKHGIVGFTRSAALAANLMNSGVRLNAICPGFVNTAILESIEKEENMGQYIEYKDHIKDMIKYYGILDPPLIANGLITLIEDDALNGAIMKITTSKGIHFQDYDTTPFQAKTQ
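NADH formation kinetics: reaction with 30 uM PGE2 and 1 mM NAD+ (final), 20 nM enzyme, Tris-HCl pH 8 with Tween 20, after 15 min compound preincubation at room temperature. Fluorescence change, last versus first of five reads.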
Tau ThT inhib: blocks human tau fibril formation measured by thioflavin T; P10636; recombinant tau K18 P301L, heparin-induced fibrillization, ThT fluorescence; Potency, µM (top dose mostly 57.4 µM), inactives show top-dose activity, negative = inhibition, most hits filed as inhibitors; 270,000 compounds, 2.1% hits; also: nearly all actives have a fitted effect of over 55% in size
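ThT emission at 510 nm, taken 1 hr after adding 30 uM dye, quantifies aggregates formed when 20 uM heparin acts on human tau K18 P301L for 6 hr at 37 C.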
ALDH1A1 block: inhibitors of human aldehyde dehydrogenase 1A1. 220,000 compounds, 7.3% hits. Purified ALDH1A1, NADH fluorescence, propionaldehyde substrate. Potency, µM (doses to about 75.3 µM), for inactives: at the highest dose activity, negative = inhibition, hits mostly inhibitors. P00352; active = well fitted inhibition curve with a large enough effect, not every such curve was filed as active; inconclusive = small, poorly fitted or top-dose-only effect, or another doubt; inactive = no such curve, though single readings can be large or run the other way;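 also: plate controls were no enzyme wells and a reference inhibitor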
Target sequence (P00352 whole entry, looked up): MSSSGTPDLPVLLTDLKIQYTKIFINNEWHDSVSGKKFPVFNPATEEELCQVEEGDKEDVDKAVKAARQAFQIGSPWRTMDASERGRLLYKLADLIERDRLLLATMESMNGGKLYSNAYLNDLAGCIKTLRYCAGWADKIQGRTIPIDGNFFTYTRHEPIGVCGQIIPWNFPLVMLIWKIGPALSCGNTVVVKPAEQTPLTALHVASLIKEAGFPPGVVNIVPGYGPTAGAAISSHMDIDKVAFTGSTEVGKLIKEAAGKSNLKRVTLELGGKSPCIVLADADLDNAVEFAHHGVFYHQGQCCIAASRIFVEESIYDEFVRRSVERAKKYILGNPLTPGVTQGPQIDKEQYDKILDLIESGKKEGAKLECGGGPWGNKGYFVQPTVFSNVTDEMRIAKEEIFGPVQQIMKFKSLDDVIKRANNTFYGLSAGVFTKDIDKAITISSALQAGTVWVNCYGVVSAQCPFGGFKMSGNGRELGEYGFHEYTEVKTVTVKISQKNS
Tau fibril FP: inhibitors of human tau fibril formation; Potency, µM (highest dose often 57.7 µM), inactives show at the top dose activity, negative = inhibition, actives largely listed as inhibitors; AID 1468; P10636; 280,000 compounds, 0.39% hits; K18 P301L tau heparin fibrillization, Alexa594 FP, 6 h; also: nearly all actives have a fitted effect of over 55% in size
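Steps: dispense K18 P301L tau (15 uM plus 0.24 uM Alexa 594 tracer, final) in pH 7 sodium acetate; add compound; add heparin (20 uM final); incubate 6 hr, 37 C; add ThT (30 uM final); after 1 hr ambient, read FP.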
NPSR antagonist: blocks cAMP signaling of the human neuropeptide S receptor | Q6W5P4 | CHO-NPSR cells, cAMP TR-FRET, antagonist mode | Potency, µM (top dose mostly 38.3 µM), without a hit: at the highest dose activity change, negative = inhibition, usual class: inhibitors | 220,000 compounds, 1% hits; also: nearly all actives have a fitted effect of over 50% in size
Tau fluor counter: counter-screen for tau fibril formation inhibitors. tau K18 P301L Alexa594 fluorescence, heparin fibrillization. Potency, µM (titrated, usually from 57.7 µM), for inactives: at the top dose activity change, negative = decrease. 280,000 compounds, 0.93% hits; also: nearly all actives have a fitted effect of over 55% in size
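Human tau K18 P301L (15 uM unlabeled, 0.24 uM Alexa 594-labeled) in 100 mM sodium acetate pH 7 with 20 uM heparin, 6 hr at 37 C. ThT 30 uM added, 1 hr ambient; Alexa 594 FP and total fluorescence read at 555/632 nm.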
* marks the source's active call; other numbers are inactive results; ! = a repeat was not active; [ ] = another dose, or the depositor's remark. Rows were chosen to be rich in hits. Some 9.5% of all compounds tested hit in one or more screens of this group. Unless noted, calls follow the shape of the dose curve; as a rule, active = well fitted curve in the direction sought with a large enough effect; inconclusive = small, poorly fitted or top-dose-only effect, or another doubt; inactive = no such curve, though single readings can be large; an effect the other way counts as inactive or inconclusive. Unless noted, % is scaled to controls: 0 for no effect and ±100 for the full control effect; potency is read from the fitted curve at half-maximal effect.

How did COc1ccc(CCNC(=O)C2CCN(S(C)(=O)=O)CC2)cc1 do in these assays?
HPGD block: -12.8%; Tau ThT inhib: 11.6%; ALDH1A1 block: 15.8µM*; Tau fibril FP: 2.1%; NPSR antagonist: -11.7%[46.1 µM]; Tau fluor counter: 2.7%

How did CCCCCCOC(=O)C(C#N)c1nc2ccccc2nc1N1CCN(C)CC1 (centres undefined) do in these assays?
HPGD block: -18.4%; Tau ThT inhib: inconclusive; ALDH1A1 block: inconclusive; Tau fibril FP: 4.3%; NPSR antagonist: inconclusive; Tau fluor counter: -2.4%

What do the screens show for `COC(=O)Cc1[nH]nc2c1C1(C(=O)N(Cc3ccc(Cl)cc3)c3ccccc31)C(C#N)=C(N)O2` (centres undefined)?
HPGD block: -4.1%; Tau ThT inhib: -6.0%; ALDH1A1 block: inconclusive; Tau fibril FP: -6.0%; NPSR antagonist: -4.8%[46.1 µM]; Tau fluor counter: -16.7%

What do the screens show for `COc1ccc(OC)c(S(=O)(=O)N2CCC(C(=O)NCCc3ccccc3)CC2)c1`?
HPGD block: -20.4%; Tau ThT inhib: -1.1%; ALDH1A1 block: 5.01µM*; Tau fibril FP: -8.7%; NPSR antagonist: -9.3%[46.1 µM]; Tau fluor counter: -7.2%

How did CC1=NC(=O)C(N=Nc2ccccc2C(=O)O)N1c1ccccc1 (centres undefined) do in these assays?
Tau ThT inhib: 5.01µM*; ALDH1A1 block: 6.8%; Tau fibril FP: 10.7%; NPSR antagonist: 27.1%; Tau fluor counter: -0.6%

Results for Cc1nc(NS(=O)(=O)c2ccccc2)sc1C(=O)NN ?
Tau ThT inhib: -3.0%; ALDH1A1 block: -7.1%; Tau fibril FP: 1.7%; NPSR antagonist: -8.4%; Tau fluor counter: -1.6%

Results for COc1ccnc(CSC(N)=Nc2ccccc2OC)c1 ?
HPGD block: -7.8%; Tau ThT inhib: 31.6µM*; ALDH1A1 block: 25.1µM*; Tau fibril FP: inconclusive; NPSR antagonist: -8.4%[46.1 µM]; Tau fluor counter: -19.0%

How did COC(=O)c1ccc(C(/C=C/[C@@H](C)C(=O)NCCN2CCCC2)NC(=O)OCc2ccccc2)cc1 (some centres undefined) do in these assays?
HPGD block: -7.6%; Tau ThT inhib: 1.7%; ALDH1A1 block: -7.3%; Tau fibril FP: 3.8%; Tau fluor counter: 0.5%

Results for C/C(=N\NC(=O)c1ccc(Br)cc1)c1ccccc1 ?
HPGD block: -10.8%; Tau ThT inhib: -16.3%; ALDH1A1 block: 0.6%; Tau fibril FP: 0.2%; NPSR antagonist: -10.0%[46.1 µM]; Tau fluor counter: 3.3%

How did Cc1ccc2[nH]c(-c3cccc(N)c3)cc2c1 do in these assays?
HPGD block: inconclusive; Tau ThT inhib: 10µM*; ALDH1A1 block: inconclusive; Tau fibril FP: inconclusive; NPSR antagonist: -8.3%[46.1 µM]; Tau fluor counter: 14.1µM*[quencher]

What do the screens show for `COC(=O)c1cc(C(=O)c2ccccc2)n2c(=O)/c(=C\N(C)C)sc12`?
Tau ThT inhib: -12.0%; ALDH1A1 block: 3.16µM*; Tau fibril FP: 8.9%; NPSR antagonist: 13.9%; Tau fluor counter: -6.7%

Results for O=C(CCN1C(=O)c2ccc([N+](=O)[O-])cc2C1=O)Nc1cccc(O)c1 ?
HPGD block: -4.0%; Tau ThT inhib: -11.4%; ALDH1A1 block: 12.9%; Tau fibril FP: 10.0%; NPSR antagonist: 29.5%; Tau fluor counter: -13.0%

What do the screens show for `CC(=O)c1cccc(NC(=S)NC(=O)c2ccccc2Cl)c1`?
HPGD block: 20µM*; Tau ThT inhib: -13.3%; ALDH1A1 block: inconclusive; Tau fibril FP: -6.5%; NPSR antagonist: 2.9%; Tau fluor counter: -17.1%

What do the screens show for `O=c1oc2cc(N=Cc3ccc4c(c3)OCO4)ccc2c2ccccc12`?
HPGD block: -13.9%; ALDH1A1 block: inconclusive

How did CCOC(=O)CCCNC(=O)N1CCc2nc(-c3ccccc3)c3c(c2C1)CO[C@@H](C)C3 do in these assays?
HPGD block: -1.4%; Tau ThT inhib: -1.1%[11.5 µM]; ALDH1A1 block: 3.7%[13.5 µM]; Tau fibril FP: 0.3%[11.6 µM]; Tau fluor counter: -3.1%[11.6 µM]

What do the screens show for `COC(=O)c1sccc1S(=O)(=O)N1CCN(c2ccccc2)CC1`?
Tau ThT inhib: -9.1%; Tau fibril FP: -5.8%; Tau fluor counter: -15.2%

Results for N#CCCn1cc(/C=C/C(=O)O)c(-c2ccc(F)cc2)n1 ?
Tau ThT inhib: 5.5%; ALDH1A1 block: 12.9%; Tau fibril FP: inconclusive; NPSR antagonist: 12.0%; Tau fluor counter: 6.7%

What do the screens show for `COc1ccccc1Nc1ccc(C(=O)O)cc1[N+](=O)[O-]`?
Tau ThT inhib: inconclusive; ALDH1A1 block: inconclusive; Tau fibril FP: 4.4%; NPSR antagonist: -38.1%; Tau fluor counter: -8.6%

Results for Cc1cccc(C(=O)NC(=S)Nc2ccc(Cc3ccncc3)cc2)c1 ?
HPGD block: inconclusive; Tau ThT inhib: inconclusive; ALDH1A1 block: 20µM*; Tau fibril FP: 6.0%; NPSR antagonist: -15.8%[46.1 µM]; Tau fluor counter: -20.1%

What do the screens show for `COC(=O)C/C=C1\c2ccccc2C(OC)C1C` (centres undefined)?
Tau ThT inhib: -6.5%[11.5 µM]; ALDH1A1 block: -2.7%[13.5 µM]; Tau fibril FP: -3.6%[11.6 µM]; Tau fluor counter: -10.7%[11.6 µM]

How did COc1ccc(N(C(=O)c2cccc([N+](=O)[O-])c2)S(=O)(=O)c2cccs2)cc1 do in these assays?
Tau ThT inhib: inconclusive; ALDH1A1 block: 25.1µM*; Tau fibril FP: 0.2%; NPSR antagonist: -19.6%; Tau fluor counter: inconclusive

Results for Cc1ccc(-n2[nH]c(C)c(C=Nc3ccc(S(=O)(=O)Nc4nc(C)cc(C)n4)cc3)c2=O)c(C)c1 ?
HPGD block: 22.4µM*; Tau ThT inhib: -2.5%; ALDH1A1 block: -18.3%; Tau fibril FP: 2.3%; NPSR antagonist: -13.3%; Tau fluor counter: 0.8%

How did COCCn1c(C)cc(O)c(C(c2ccc(OC)cc2)N2CCN(c3ccccc3)CC2)c1=O (centres undefined) do in these assays?
Tau ThT inhib: inconclusive; Tau fibril FP: -2.1%; Tau fluor counter: 7.0%

Results for Cc1sc(NC(=O)CCC(=O)O)c(C(N)=O)c1-c1ccccc1 ?
HPGD block: 14.1µM*; Tau ThT inhib: 2.6%; ALDH1A1 block: 12.6µM*; Tau fibril FP: 8.7%; NPSR antagonist: 5.6%; Tau fluor counter: 0.6%

Results for CCCCCCCCNC(C)C(O)c1ccc(SC(C)C)cc1 (centres undefined) ?
HPGD block: -3.5%; Tau ThT inhib: -9.7%; ALDH1A1 block: 7.94µM*!; Tau fibril FP: 9.4%; NPSR antagonist: inconclusive; Tau fluor counter: -13.6%

What do the screens show for `Cc1ccc2nc(N/N=C\c3ccc([N+](=O)[O-])o3)nc(-c3ccccc3)c2c1`?
HPGD block: -6.1%; Tau ThT inhib: 3.16µM*; ALDH1A1 block: 5.6%; Tau fibril FP: 12.8%; NPSR antagonist: inconclusive; Tau fluor counter: 10µM*[quencher]

Results for CN1CCN(C(=O)c2ccc(COc3ccc(Cl)cc3Cl)cc2)CC1 ?
HPGD block: 2.82µM*; Tau ThT inhib: -5.2%; ALDH1A1 block: 11.8%; Tau fibril FP: 13.3%; NPSR antagonist: 4.0%[46.1 µM]; Tau fluor counter: -3.9%
